Assay [1] can be described thus: A CellTox Green Cytotoxicity Assay to monitor cytotoxicity in HepG2 cells - 8 hour (AID 1224890). Further: nearly all actives have a fitted effect of over 45% in size. The gist of the method: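 HepG2, 600 cells/well premixed w/ CellTox Green; 5 h settle, 37 C/5% CO2; pintool cpd add (DMSO); 37 C, 40 h; fluorescence read at 0, 8, 16, 24, 32, 40 h.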
The nature of assay [2]: qHTS assay to identify small molecule antagonists of the estrogen receptor alpha (ER-alpha) signaling pathway using the BG1 cell line in the presence of 0.1 nM 17-beta-estradiol - cell viability counter screen (AID 1259241). Further: nearly all actives have a fitted effect of over 40% in size. An outline of the steps:
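Viability in VM7Luc4E2 cells after 22 hr compound exposure under 0.1 nM 17beta-estradiol stimulation, by CellTiter-Fluor.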

Assay [3] is described as follows: qHTS assay to identify small molecule antagonists of the androgen receptor (AR) signaling pathway using the MDA cell line in the presence of 0.5 nM R1881 - cell viability counter screen (AID 1259242). Further: nearly all actives have a fitted effect of over 45% in size. The gist of the method:
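Live-cell protease fluorescence, CellTiter-Fluor, 30 min at 37C. Cells: MDA-kb2, 3,000/well, preincubated 5 hr. Compounds plus 0.5 nM R1881 final, 16 hr, 37C, 0% CO2.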

Assay [4] can be described thus: qHTS assay to identify small molecule phospholipidosis (PLD) inducers (AID 1259344; active means well fitted curve in the direction sought with a large enough effect; an effect the other way counts as inactive or inconclusive). An outline of the steps: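 Phospholipid accumulation was scored by imaging: fixed, Hoechst-counterstained HepG2 cells stained with LipidTOX Red after 24 h compound exposure at 37 C. Read-outs were pit count and pit intensity per well or per cell, with amiodarone and DMSO controls.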
Background: In qHTS, concentration-response curves come from the screen itself.

Assay [5] is described as follows: qHTS assay to identify small molecule HDAC inhibitors (AID 1259364). Further: potency means the concentration at half of the fitted maximal effect.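 Further: wild-type HCT-116 cells with endogenous class I/II HDAC activity; nearly all actives have a fitted effect of over 45% in size.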 On activity change, negative = inhibition: top concentration of the series differs between compounds. The gist of the method:
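HCT-116 (wild type), 1,500 cells/well, overnight; compound 2 hr 37C 5% CO2; HDAC-Glo I/II reagent 30 min RT; luminescence readout.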

The nature of assay [6]: qHTS assay to identify small molecule HDAC inhibitors - cell viability counter screen (AID 1259365). Further: series mostly up to about 92 µM; nearly all actives have a fitted effect of over 50% in size. The gist of the method: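 Cytotoxicity was gauged in wild-type HCT-116 cells after a brief 2hr treatment with DMSO-dissolved compounds at 37C and 5% CO2, using CellTiter-Glo luminescence developed for 30min at room temperature.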
A short description of assay [7]: qHTS assay to identify small molecule antagonists of the sonic hedgehog signaling (Shh) pathway - cell viability counter screen (AID 1259367). Further: nearly all actives have a fitted effect of over 55% in size. The gist of the method: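 Viability was read by CellTiter-Fluor fluorescence in the same wells, reagent added 23 hr into compound treatment and incubated 1 hr at 37C. The 3T3 Gli1-Luc reporter cells (2,000/well) received conditioned medium after compound and ran 24 hr.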

The nature of assay [8]: qHTS assay to identify small molecule agonists of the sonic hedgehog signaling (Shh) pathway - cell viability counter screen (AID 1259366). Further: nearly all actives have a fitted effect of over 50% in size. The gist of the method: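 Stable Gli1-Luc NIH/3T3 clone, 2,000 cells/well. Compound exposure 24hr at 37C. Read-out: CellTiter-Fluor fluorescence.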
The target in assay [9] is Estrogen receptor (Homo sapiens) (UniProt P03372). The experiment in a line: qHTS assay to identify small molecule antagonists of the estrogen receptor alpha (ER-alpha) signaling pathway using the BG1 cell line in the presence of 0.1 nM 17-beta-estradiol (AID 1259244). Further: nearly all actives have a fitted effect of over 50% in size. The gist of the method: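 Luminescence after ONE-Glo (30 min, room temperature) measured ERE-luciferase activity in VM7Luc4E2 cells treated 22 h with compound and 0.1 nM final 17beta-estradiol as stimulator.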

Values without a mark were called inactive. Inconclusive results are not listed. Calls of active or inactive are those of the source. Unless noted, the call rests on the fitted dose curve; in most records, active means well fitted curve in the direction sought with a large enough effect in the repeat runs; inconclusive means weak or mixed curves; inactive means no such curve, though single readings can be large; an effect the other way counts as inactive or inconclusive.
On the % scale 0 is the no-effect control and ±100 the full control effect.

Chain of Estrogen receptor (Homo sapiens) (P03372 whole entry, looked up): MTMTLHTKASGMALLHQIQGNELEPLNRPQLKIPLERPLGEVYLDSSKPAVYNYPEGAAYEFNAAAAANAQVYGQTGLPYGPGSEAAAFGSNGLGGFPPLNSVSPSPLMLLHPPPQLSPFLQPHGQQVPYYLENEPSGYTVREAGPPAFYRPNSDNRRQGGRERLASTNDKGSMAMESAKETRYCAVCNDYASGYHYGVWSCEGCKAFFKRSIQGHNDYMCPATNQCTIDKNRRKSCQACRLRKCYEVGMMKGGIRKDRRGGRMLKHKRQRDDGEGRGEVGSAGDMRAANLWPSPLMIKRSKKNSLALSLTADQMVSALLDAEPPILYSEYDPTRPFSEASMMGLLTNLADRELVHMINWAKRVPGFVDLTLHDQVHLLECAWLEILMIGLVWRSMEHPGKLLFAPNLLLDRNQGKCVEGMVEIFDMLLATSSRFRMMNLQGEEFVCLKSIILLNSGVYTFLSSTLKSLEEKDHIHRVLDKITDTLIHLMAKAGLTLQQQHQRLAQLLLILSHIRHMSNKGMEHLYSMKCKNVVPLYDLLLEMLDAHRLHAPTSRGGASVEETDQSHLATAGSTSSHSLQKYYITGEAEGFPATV

With `NS(=O)(=O)c1cc(C2(O)NC(=O)c3ccccc32)ccc1Cl` (stereo not drawn), the Potency result in assay [1], in assay [4] and in [5] was “inactive” in each case. For the same compound, the outcome in assay [2], in assay [3], in assay [6] and in [7] was inactive.

`C#CC(C)(O)CC(C)C` (stereo not drawn): the Potency entry in [1], in assay [5] and in assay [8] was “inactive” throughout. Moreover, the result in assay [2], in assay [3], in assay [6] and in assay [7] was inactive.

Take `CC(C)c1cccc(C(C)C)c1N`: the Potency entry in assay [1] and in assay [5] was “inactive” throughout. The outcome in [2], in assay [3], in [9], in assay [6] and in [7] was inactive.

For the compound `CCCCCCCCCCCCCCC`, the Potency entry in [1] and in assay [5] was “inactive” in each case. The outcome in assay [2], in [3] and in [6] was inactive.

Take `CNc1ncnc2nc[nH]c12`: the Potency result in assay [1] and in assay [5] was “inactive” throughout. In addition, the outcome in assay [2], in assay [3], in assay [9], in [6] and in [7] was inactive.

Regarding `NC(=O)c1c(Cl)cccc1Cl`, the Potency entry in [1] and in assay [5] was “inactive” in each case. The result in assay [2], in assay [3], in [9], in assay [6] and in assay [7] was inactive.

With `C=CCSCC1Nc2cc(Cl)c(S(N)(=O)=O)cc2S(=O)(=O)N1` (stereo not drawn), the Potency result in assay [1], in assay [4], in assay [5] and in [8] was “inactive” each time. The outcome in [2], in [3], in assay [6] and in [7] was inactive.

With `Cc1onc(-c2ccccc2)c1-c1ccc(S(N)(=O)=O)cc1`, the Potency result in [1], in [4] and in assay [5] was “inactive” in each case. Besides, the result in assay [2], in assay [3], in assay [6] and in [7] was inactive.

For `CN(C)N=Nc1ccccc1`, the Potency entry in assay [1], in assay [5] and in assay [8] was “inactive” each time. Moreover, the outcome in assay [2], in assay [3], in [6] and in [7] was inactive.

Take `CO`: the Potency result in assay [1], in assay [4] and in [5] was “inactive” throughout. For the same compound, the result in assay [2], in [3], in assay [6] and in assay [7] was inactive.

Turning to `C=CC(=O)OCCCCCC`, the Potency result in [1], in assay [5] and in assay [8] was “inactive” throughout. The outcome in [2], in assay [3], in assay [6] and in assay [7] was inactive.

Take `Cc1ccc(N)cc1[N+](=O)[O-]`: the Potency entry in assay [1], in assay [5] and in assay [8] was “inactive” each time. The outcome in assay [2], in assay [3], in [6] and in assay [7] was inactive.

As for `C=CCOc1nc(OCC=C)nc(OCC=C)n1`, the Potency result in assay [1], in [5] and in [8] was “inactive” each time. The result in [2], in assay [3], in assay [6] and in assay [7] was inactive.

On to `c1ccc(CCCc2ccccn2)cc1`, for which the Potency result in assay [1] and in assay [8] was “inactive” each time. Besides, the result in [2], in [3], in assay [9], in [6] and in assay [7] was inactive. For the same compound, in assay [5], the Potency is 4.33 µM (active).

As to `CCCCc1ccc(N)cc1`, the Potency result in [1] and in [5] was “inactive” in each case. For the same compound, the outcome in assay [2], in assay [3], in assay [9], in assay [6] and in [7] was inactive.

Regarding `O=C(O)/C=C/c1ccc(Cn2ccnc2)cc1`, the Potency entry in assay [1], in [4], in assay [5] and in [8] was “inactive” throughout. For the same compound, the result in assay [2], in assay [3], in [6] and in [7] was inactive.

For the compound `NC(=S)Nc1cccc2ccccc12`, in assay [1], the cytotoxicity increase is 0.879% [at 6.97 µM]. Moreover, the results for the activity change, negative = cytotoxicity in assay [2] and in assay [6] were 7.82% [at 8.39 µM] and -1.1% [at 8.39 µM], respectively. In addition, the viability change, negative = cytotoxic was 0.661% [at 8.39 µM] in [3] and -0.646% [at 8.39 µM] in assay [8]. In addition, the activity change, negative = inhibition in [5] is 2.32% [at 8.39 µM].

As for `CCOC(=O)[C@H](CCc1ccccc1)N[C@@H](C)C(=O)N1CCC[C@H]1C(=O)O`, the Potency result in assay [1], in assay [4], in [5] and in assay [8] was “inactive” throughout. In addition, the outcome in assay [2], in assay [3], in assay [6] and in [7] was inactive.

Turning to `CCCCCCC(=O)OCC`, the Potency entry in assay [1] and in assay [5] was “inactive” throughout. For the same compound, the outcome in assay [2], in assay [3], in [9], in [6] and in [7] was inactive.

With `NC(CS)C(=O)O` (stereo not drawn), the Potency entry in [1], in assay [4], in assay [5] and in [8] was “inactive” in each case. Moreover, the result in assay [2], in [3], in assay [6] and in assay [7] was inactive.

`CCO[Si](C)(OCC)OCC`: the Potency entry in assay [1] and in [5] was “inactive” in each case. Moreover, the outcome in assay [2], in [3], in assay [9], in [6] and in assay [7] was inactive.

For `CSc1nc(NC2CC2)nc(NC(C)(C)C)n1`, the Potency result in assay [1], in [5] and in assay [8] was “inactive” throughout. Further, the result in assay [2], in assay [3] and in [6] was inactive.

As to `CC(C)(C)N(CCO)CCO`, the Potency result in assay [1] and in assay [5] was “inactive” in each case. Also, the outcome in [2], in assay [3], in [9], in assay [6] and in [7] was inactive.

As to `OC/C=C/c1ccccc1`, the Potency result in assay [1], in assay [4], in [5] and in [8] was “inactive” in each case. The outcome in assay [2], in assay [3] and in [6] was inactive.

In the case of `OCCCCCCO`, the Potency entry in [1], in assay [5] and in assay [8] was “inactive” throughout. Further, the result in [2], in assay [3], in assay [6] and in [7] was inactive.

For the compound `CC(C)(O)Cc1ccccc1`, the Potency entry in assay [1] and in assay [5] was “inactive” throughout. The result in assay [2], in [3], in assay [9], in assay [6] and in [7] was inactive.

Source of the values: PubChem BioAssay (Tox21).
